Experimental data published in the supplement of paper PMC3334620.
Over roughly 33,000 sequences, “E-score (-0.5 to 0.5)” has its median near -0.04; the highest 2% begin near 0.36. Only a selection was taken, and the highest values are over-represented in it overall.

What follows are sequences tested against T1, Hmlalpha2 (UniProt P0CY09) (assay: PBM E-score (8-mer binding enrichment) (E-score (-0.5 to 0.5)); higher = stronger / more preferred TF binding). Conditions: protein concentration: 200 nM; construct: GST-full length.
T1 sequence: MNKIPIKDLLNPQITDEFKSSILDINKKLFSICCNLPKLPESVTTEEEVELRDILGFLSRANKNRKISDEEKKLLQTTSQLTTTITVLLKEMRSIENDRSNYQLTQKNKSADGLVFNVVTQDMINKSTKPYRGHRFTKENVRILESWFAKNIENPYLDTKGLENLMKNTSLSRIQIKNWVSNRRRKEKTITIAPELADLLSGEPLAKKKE
Method in brief: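 Using PURExpress in vitro transcription/translation, GST-tagged yeast transcription factors were made in full-length or DNA-binding-domain form. These were applied at about 100-200 nM to double-stranded universal all-10-mer Agilent arrays, and bound protein was detected with fluorescent anti-GST. Scans were normalised with masliner before the Universal PBM Analysis Suite assigned E-scores to ungapped eight-base words pooled with their reverse complements.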

Sequence | PBM E-score
AGTGCACC | -0.2
CACAAAGG | -0.0549
AAATGCAG | -0.012
AGATATAA | 0.127
CTCCTAAG | -0.115
TTGTAAAA | 0.392
TAGTGTAA | 0.323
GATGTCGA | 0.126
CAATACAG | 0.0335
GAGACGAC | -0.19
GTTATGCA | 0.00491
CGGTGTTA | 0.253
CCTTGCCC | -0.198
CTTGTATC | 0.264
GTTTACAA | 0.425
AATAACAC | 0.396
CTCATGGA | -0.142
CATCGGTA | -0.217
GCCTATGA | -0.147
CGCGTAAG | 0.369
GTTACAAA | 0.303
GACTCTGA | -0.12
AATGTTAC | 0.269
ACATGGTC | 0.308
CTTAAACA | 0.128

Sequence | PBM E-score
CGTTACAA | 0.318
CGAAACCC | -0.121
CATGTTTC | 0.333
TAACCGCA | 0.0481
TAAATGTA | 0.38
CGTTAACG | 0.211
ATGTATTG | 0.416
AATATGTA | 0.386
CGTACACA | 0.347
ACCAAAGG | -0.219
CAACATAA | 0.359
AATGTATC | 0.284
ACCTAACT | 0.00114
CGTAAGTC | 0.0646
GGGTATCA | -0.118
CGAATACA | 0.39
CATACCGG | -0.154
CGACATGC | 0.311
TCATTACA | 0.439
CACATGCC | 0.209
AGTTTTAA | 0.169
AACATGAC | 0.425
ACACATGA | 0.304
TCCATGAA | 0.043
CTCTACGC | 0.0772

Sequence | PBM E-score
TGAATACA | 0.397
GCACGTAA | 0.348
CTGTGTGA | 0.247
CCTACACA | 0.266
CGTAATCC | 0.309
GCTGCTTA | -0.0322
ACATGAAA | 0.302
GAGATTCC | -0.218
AACATTGC | 0.191
AGTACACC | 0.115
ATGAGCAC | -0.067
AGTAATCA | 0.199
AACATGAA | 0.397
CTCTGTAC | -0.00455
CTGCGTAC | 0.186
ACAACAAG | 0.298
AAACATAT | 0.311
CGCGCGTA | 0.283
AAGAGGGA | -0.246
CATAACAG | 0.174
GTGTTGCA | 0.187
ATCATGCG | -0.0811
AACACAAA | 0.261
GAATGGTA | 0.232
GTCCCTTA | -0.127

Sequence | PBM E-score
AAAACATC | 0.311
CTTTACTA | 0.252
ACGTAACC | 0.22
ACACGAGA | 0.291
GTATGTTA | 0.414
AAGTACAT | 0.383
TCACCTGA | -0.136
GAATTAGC | -0.0766
GTGAAATA | 0.185
CGACCGAA | -0.0499
AAACGTAT | 0.278
ACAAGTAC | 0.165
ATCGACCG | -0.223
AGTATGTC | 0.201
ACGTAAAT | 0.376
AACATGAG | 0.379
ATGTACAC | 0.43
GTCTCCAC | -0.178
TATTGTAA | 0.318
GGGCGTAA | 0.0836
CCCCGCAC | -0.201
ATAATACG | 0.239
GTAAACAC | 0.416
TATACAGA | 0.251
TCCTGCAA | -0.15

Sequence | PBM E-score
AAGCCAAC | 0.00741
GCGTGTTA | 0.46
AGTGTTGC | 0.169
AAGACACG | 0.373
CCCTTGTA | 0.328
GCAGTTGA | -0.157
GTTATAGA | 0.368
CTCGTGGA | -0.107
ATTTGCGA | 0.0385
GAGGATCA | -0.143
CTGTTAAG | 0.255
ACACGGAG | 0.315
CAATCCTG | 0.0153
AAATACAG | 0.172
ATGCCCTG | -0.0289
AACATGAT | 0.439
CCATGATC | -0.128
TACTGTCA | -0.0966
CAAGGGTC | -0.199
ATGGTATA | 0.178
CACGCGTG | 0.374
ATGTCATG | 0.388
CGTGTTGA | 0.446
AATATTAG | 0.0923
ATTACAGA | 0.333

Sequence | PBM E-score
ATAATTAC | 0.357
ACACGTCT | 0.368
CAAGATAG | -0.0379
ATGCTAAT | 0.167
TCACATCA | 0.00787
CCTACAAA | 0.0287
GATGTAGC | -0.0783
GGATCCAA | -0.0601
CATTACGC | 0.321
CACATTAC | 0.375
TACGGCCA | -0.262
ACGTTAAC | 0.281
CTAAAAAC | 0.0815
CCATGACC | -0.348
ACTCCCAC | -0.352
TATTTAGA | 0.28
CGTCCACA | -0.0612
AGAGTGTA | 0.0904
ATTAGCGC | 0.0131
ACTTGTAA | 0.381
CGGGCATC | -0.287
TCAGTACA | 0.227
ACCTTGGC | -0.242
GGAGTGTA | 0.18
ATAGCAGA | 0.00582

Sequence | PBM E-score
GAGCTATA | -0.0673
CAACATAC | 0.303
AGAGCCGA | -0.106
CAAGAATG | -0.0486
GTCATGGA | -0.188
AAAGAAAT | 0.175
CCCATGGA | -0.1
GACGTGTA | 0.41
CTGCAAAG | -0.0914
AAACCTTT | -0.111
GCTTAAGC | 0.187
ACCGCGAT | -0.0546
CCCATACC | -0.159
AGAAAGCG | -0.00586
GATTACGC | 0.345
CGCGTTAG | 0.3
GAATGTCA | 0.0786
TCTTAACA | 0.404
GCCATGTA | 0.457
AGTTCTCA | 0.0389
ATCCAGCA | -0.0498
GCGTTATA | 0.218
CCGGACGA | -0.0406
TGTGGGAA | 0.00853
CACTACTA | 0.00081

Sequence | PBM E-score
TCATCCCA | -0.231
GCAAGCTA | 0.0155
ATATAGGA | 0.0657
GTTACATA | 0.421
GGAATCTA | -0.132
AACGTAAA | 0.325
GTTCTGAA | 0.213
CCCGATAC | -0.0785
CTACATAC | 0.327
TCAATACA | 0.372
ACTATGTC | 0.165
TACTATAA | 0.171
CCATATTA | 0.063
CATGTAGG | 0.407
ATAAACAT | 0.383
AAACTGGG | -0.278
GAGTAATA | 0.286
GATGTAGA | 0.314
TCTTACAA | 0.229
CCGCATAC | 0.0261
ATTACAGC | 0.141
TACCCACA | -0.015
AGGGTGTA | 0.186
ACACGTGT | 0.432
ACGCAAAC | 0.125

Sequence | PBM E-score
TCACGTAA | 0.393
GGGGGGCA | -0.328
AAATACAT | 0.441
AACAGGTT | 0.11
CTTCACCA | -0.283
AGTAAACA | 0.337
AGTTTACA | 0.405
GTAATAAC | 0.392
CTTGTAGA | 0.253
GATACACA | 0.214
CCACGGTA | -0.0423
GACACGAA | 0.2
GACATGAA | 0.204
ATATAACC | -0.0903
CGATGGAC | 0.0281
CCATGAGG | -0.313
GTTCAACA | 0.367
AAATTGCC | -0.0531
ATTAATGA | 0.0848
GCCGTGAA | -0.197
ACACGATG | 0.388
ACACTTGA | -0.0396
TAACACGA | 0.469
GATTCAAC | 0.0589
AACAACGG | 0.138

Sequence | PBM E-score
ACAAACAT | 0.305
ATCTACGC | 0.368
GACGTGGA | -0.209
AGACATGG | 0.21
CGAATCGC | -0.169
CTTTACGC | 0.42
AGTGTTAA | 0.374
TAAGCGCA | 0.0443
AATGTATA | 0.315
CCCCTTCA | -0.233
CACACGAC | 0.223
ATGTTAAC | 0.448
AGGCACGC | -0.188
AAAGAATC | -0.124
GCGTAGAA | 0.313
CCGGACCG | -0.303
CGTAATAC | 0.378
ATTACGTG | 0.452
ACTAAGTC | -0.157
AGTGTGTA | 0.395
